Measured values from PubChem BioAssay (EPA / NIEHS).
Inconclusive results are not listed. Some compounds were tested as several samples or in several runs, with calls that do not always agree. Calls of active or inactive are those of the source. The calls were made as follows: active = hit-call score of the fitted dose curve at least 0.9, where 1 is the maximum; inconclusive = response in the unintended direction; inactive = score below 0.9.

Assays:
[1] = target: human Phosphodiesterase 4A1 (PDE4A1), PDE4A (gene 5141) (UniProt P27815); experiment: NVS_ENZ_hPDE4A1: NovaScreen (NVS) Enzymatic Assay for human Phosphodiesterase 4A1 (PDE4A1) (AID 2283191)
Summary of the method: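 Fluorescent substrate turnover by recombinant PDE4A1 read after 1 h by mobility-shift separation. Primary duplicate screen at 25 uM; hits retested in concentration series with a 50 uM maximum, relative to DMSO.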

[2] = target: human MET Proto-Oncogene, Receptor Tyrosine Kinase (MET), MET (gene 4233) (UniProt P08581); experiment: NVS_ENZ_hMet: NovaScreen (NVS) Enzymatic Assay for human MET Proto-Oncogene, Receptor Tyrosine Kinase (MET) (AID 2283180)
Summary of the method: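 Hits from a 25 uM duplicate screen were retested in concentration series up to 50 uM. Enzyme activity was measured by fluorescence after electrophoretic separation of product from substrate, 1 h after compound addition, relative to DMSO.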

[3] = target: Protein deacetylase HDAC6 (Homo sapiens) (UniProt Q9UBN7); experiment: NVS_ENZ_hHDAC6: NovaScreen (NVS) Enzymatic Assay for human Histone Deacetylase 6 (HDAC6) (AID 2283164)
Summary of the method: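 Concentration-response runs up to 50 uM followed a duplicate 25 uM single-point screen. Deacetylase activity of recombinant human HDAC6 read by fluorescence after 1 h, with mobility-shift separation of substrate and product; DMSO as baseline.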

[4] = target: Mitogen-activated protein kinase 3 (Homo sapiens) (UniProt P27361); experiment: NVS_ENZ_hMAPK3: NovaScreen (NVS) Enzymatic Assay for human Mitogen-Activated Protein Kinase 3 (MAPK 3) (AID 2283177)
Summary of the method: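 Chemicals were first tested in duplicate at 25 uM, with hits re-run as concentration series (max 50 uM). Recombinant enzyme activity, measured 1 h post-dose in a cell-free format, was read by fluorescence/mobility shift relative to DMSO.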

[5] = target: human Matrix Metalloproteinase-9 (MMP9), MMP9 (gene 4318) (UniProt P14780); experiment: NVS_ENZ_hMMP9: NovaScreen (NVS) Enzymatic Assay for human Matrix Metalloproteinase-9 (MMP9) (AID 2283190);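 also: cell-free recombinant MMP9 protease activity read by fluorescent substrate signal; active means inhibition seen as loss of fluorescence signal versus DMSO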
Summary of the method: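 Cell-free recombinant MMP9 enzyme activity measured by fluorescence intensity 1 h after dosing. Primary screen in duplicate at 25 uM, actives followed in concentration series; loss of signal relative to DMSO.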

[6] = target: human Matrix Metalloproteinase-2 (MMP2), MMP2 (gene 4313) (UniProt P08253); experiment: NVS_ENZ_hMMP2: NovaScreen (NVS) Enzymatic Assay for human Matrix Metalloproteinase-2 (MMP2) (AID 2283184)
Summary of the method: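 Compounds first screened in duplicate at a single 25 uM, with actives followed up in concentration series. Recombinant human MMP2 cleaves a fluorogenic substrate; fluorescence taken at 1 h, inhibition fitted relative to DMSO.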

[7] = target: human Matrix Metalloproteinase-7 (MMP7), MMP7 (gene 4316) (UniProt P09237); experiment: NVS_ENZ_hMMP7: NovaScreen (NVS) Enzymatic Assay for human Matrix Metalloproteinase-7 (MMP7) (AID 2283183)
Summary of the method: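 Compounds first tested at 25 uM in duplicate, then at up to 50 uM in concentration series if active. Protease activity measured by fluorescence intensity 1 h after dosing, with fitting relative to DMSO.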

[8] = target: human Matrix Metalloproteinase-3 (MMP3), MMP3 (gene 4314) (UniProt P08254); experiment: NVS_ENZ_hMMP3: NovaScreen (NVS) Enzymatic Assay for human Matrix Metalloproteinase-3 (MMP3) (AID 2283185)
Summary of the method: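 Fluorescent substrate turnover by recombinant MMP3 read after 1 h, signal loss scored against DMSO. Compounds first run in duplicate at 25 uM single dose, then actives confirmed by concentration series.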

[9] = target: Glycogen synthase kinase-3 beta (Homo sapiens) (UniProt P49841); experiment: NVS_ENZ_hGSK3b: NovaScreen (NVS) Enzymatic Assay for human Glycogen Synthase Kinase-3 beta (GSK3b) (AID 2283165)
Summary of the method: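 Recombinant enzyme with specific fluorescent substrate, 1 h, product separated by electrophoretic mobility shift. Primary duplicate screen at 25 uM; actives (e.g. 30% inhibition) followed in singleton concentration-response to 50 uM. Signal loss fitted versus DMSO.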

[10] = target: human Janus Kinase 2 (Jak2), JAK2 (gene 3717) (UniProt O60674); experiment: NVS_ENZ_hJak2: NovaScreen (NVS) Enzymatic Assay for human Janus Kinase 2 (Jak2) (AID 2283169)
Summary of the method: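 Single-point duplicate screen at 25 uM, with hits run in concentration series to a 50 uM top dose. Substrate-product separation by mobility shift with fluorescence detection, 1 h post-dosing; DMSO baseline.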

[11] = target: human Mitogen- and Stress-activated Protein Kinase-1 (Msk1), RPS6KA5 (gene 9252) (UniProt O75582); experiment: NVS_ENZ_hMsk1: NovaScreen (NVS) Enzymatic Assay for human Mitogen- and Stress-activated Protein Kinase-1 (Msk1) (AID 2283187)
Summary of the method: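 Chemicals first run in duplicate at 25 uM, with actives followed up in singleton concentration series to 50 uM maximum. Enzyme activity came from substrate/product mobility-shift separation with fluorescence detection after 1 h incubation of the recombinant protein.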

[12] = target: human NIMA (Never In Mitosis Gene A)-Related Kinase 2 (NEK2), NEK2 (gene 4751) (UniProt P51955); experiment: NVS_ENZ_hNEK2: NovaScreen (NVS) Enzymatic Assay for human NIMA (Never In Mitosis Gene A)-Related Kinase 2 (NEK2) (AID 2283188)
Summary of the method: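 Compounds were first screened in duplicate at 25 uM, with actives followed up in concentration series. Recombinant NEK2 activity, cell-free, was read 1 h after dosing by fluorescence intensity after mobility-shift separation. Signal loss was scored against DMSO.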

[13] = target: human p21 Activated Kinase 4 (PAK4), PAK4 (gene 10298) (UniProt O96013); experiment: NVS_ENZ_hPAK4: NovaScreen (NVS) Enzymatic Assay for human p21 Activated Kinase 4 (PAK4) (AID 2283189)
Summary of the method: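 Extracted PAK4 enzyme activity read by fluorescence with mobility-shift separation 1 h after chemical addition. Duplicate single-concentration screen at 25 uM, DMSO as negative control.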

[14] = target: cAMP-dependent protein kinase catalytic subunit alpha (Homo sapiens) (UniProt P17612); experiment: NVS_ENZ_hPKA: NovaScreen (NVS) Enzymatic Assay for human Protein Kinase A (PKA) (AID 2283192)
Summary of the method: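 Cell-free kinase activity read by fluorescence after mobility-shift separation of substrate and product, 1 h post-dosing. Single-concentration duplicate screen (25 uM) preceded singleton concentration series (top 50 uM); loss of signal versus DMSO.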

[15] = target: human IkappaB Kinase alpha (IKKa), CHUK (gene 1147) (UniProt O15111); experiment: NVS_ENZ_hIKKa: NovaScreen (NVS) Enzymatic Assay for human IkappaB Kinase alpha (IKKa) (AID 2283167)
Summary of the method: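 Compounds first run in duplicate at 25 uM, those meeting threshold (e.g. 30% inhibition) retested to maximum 50 uM. Enzyme activity of recombinant IKKa measured by fluorescence with electrophoretic mobility shift separation, 1 hour post-dosing, DMSO baseline.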

[16] = target: human MAP Kinase-Activated Protein Kinase 2 (MAPKAPK2), MAPKAPK2 (gene 9261) (UniProt P49137); experiment: NVS_ENZ_hMAPKAPK2: NovaScreen (NVS) Enzymatic Assay for human MAP Kinase-Activated Protein Kinase 2 (MAPKAPK2) (AID 2283178)
Summary of the method: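 Chemicals screened in duplicate at 25 uM, then to 50 uM top concentration in concentration-response, against recombinant human MAPKAPK2; substrate conversion read 1 hr post-dosing by fluorescence after electrophoretic mobility-shift separation, loss-of-signal relative to DMSO.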

[17] = target: human LYN Proto-Oncogene, Src family Tyrosine Kinase (LynA), LYN (gene 4067) (UniProt P07948); experiment: NVS_ENZ_hLynA: NovaScreen (NVS) Enzymatic Assay for human LYN Proto-Oncogene, Src family Tyrosine Kinase (LynA) (AID 2283173)
Summary of the method: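 Recombinant kinase with fluorescent substrate; product separated from substrate by electrophoretic mobility shift and read 1 h after dosing. Duplicate screen at 25 uM, then concentration-response up to 50 uM; activity scored as signal loss against DMSO.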

[18] = target: human Matrix Metalloproteinase-1 (MMP1), MMP1 (gene 4312) (UniProt P03956); experiment: NVS_ENZ_hMMP1: NovaScreen (NVS) Enzymatic Assay for human Matrix Metalloproteinase-1 (MMP1) (AID 2283181)
Summary of the method: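 Cell-free fluorescent substrate assay of human MMP1, read after 1 h. A single 25 uM duplicate screen was followed by concentration series to a maximum of 50 uM for actives meeting threshold; inhibition analysed against DMSO baseline.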

[19] = target: human Mitogen-Activated Protein Kinase 1 (MAPK 1), MAPK1 (gene 5594) (UniProt P28482); experiment: NVS_ENZ_hMAPK1: NovaScreen (NVS) Enzymatic Assay for human Mitogen-Activated Protein Kinase 1 (MAPK 1) (AID 2283175)
Summary of the method: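 Cell-free recombinant human MAPK1 enzymatic assay, fluorescence/electrophoretic mobility shift read at 1 h; loss of signal vs DMSO. Primary screen in duplicate at 25 uM; actives (e.g. ≥30% inhibition) run as concentration-response up to 50 uM.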

[20] = target: Collagenase 3 (Homo sapiens) (UniProt P45452); experiment: NVS_ENZ_hMMP13: NovaScreen (NVS) Enzymatic Assay for human Matrix Metalloproteinase-13 (MMP13) (AID 2283182)
Summary of the method: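 Recombinant MMP13 cleaving fluorescent substrate, cell-free, measured 1 h after dosing. Primary duplicate screen at 25 uM; actives tested in concentration-response up to 50 uM; loss of signal relative to DMSO.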

Sequence of human Matrix Metalloproteinase-1 (MMP1), MMP1 (gene 4312) (P03956 whole entry, looked up): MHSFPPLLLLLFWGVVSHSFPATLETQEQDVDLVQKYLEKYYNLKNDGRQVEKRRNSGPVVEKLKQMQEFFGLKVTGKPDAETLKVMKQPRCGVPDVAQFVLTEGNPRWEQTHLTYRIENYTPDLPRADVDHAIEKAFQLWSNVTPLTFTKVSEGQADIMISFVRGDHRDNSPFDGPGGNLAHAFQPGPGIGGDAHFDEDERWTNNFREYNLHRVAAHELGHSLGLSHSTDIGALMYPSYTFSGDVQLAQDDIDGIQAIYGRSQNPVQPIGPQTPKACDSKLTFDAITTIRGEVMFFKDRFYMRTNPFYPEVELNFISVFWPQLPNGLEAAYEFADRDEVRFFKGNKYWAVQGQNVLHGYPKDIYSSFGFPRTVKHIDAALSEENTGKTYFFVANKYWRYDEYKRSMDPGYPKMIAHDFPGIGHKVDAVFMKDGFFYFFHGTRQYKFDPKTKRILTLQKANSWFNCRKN
Sequence of human MET Proto-Oncogene, Receptor Tyrosine Kinase (MET), MET (gene 4233) (P08581 whole entry, looked up): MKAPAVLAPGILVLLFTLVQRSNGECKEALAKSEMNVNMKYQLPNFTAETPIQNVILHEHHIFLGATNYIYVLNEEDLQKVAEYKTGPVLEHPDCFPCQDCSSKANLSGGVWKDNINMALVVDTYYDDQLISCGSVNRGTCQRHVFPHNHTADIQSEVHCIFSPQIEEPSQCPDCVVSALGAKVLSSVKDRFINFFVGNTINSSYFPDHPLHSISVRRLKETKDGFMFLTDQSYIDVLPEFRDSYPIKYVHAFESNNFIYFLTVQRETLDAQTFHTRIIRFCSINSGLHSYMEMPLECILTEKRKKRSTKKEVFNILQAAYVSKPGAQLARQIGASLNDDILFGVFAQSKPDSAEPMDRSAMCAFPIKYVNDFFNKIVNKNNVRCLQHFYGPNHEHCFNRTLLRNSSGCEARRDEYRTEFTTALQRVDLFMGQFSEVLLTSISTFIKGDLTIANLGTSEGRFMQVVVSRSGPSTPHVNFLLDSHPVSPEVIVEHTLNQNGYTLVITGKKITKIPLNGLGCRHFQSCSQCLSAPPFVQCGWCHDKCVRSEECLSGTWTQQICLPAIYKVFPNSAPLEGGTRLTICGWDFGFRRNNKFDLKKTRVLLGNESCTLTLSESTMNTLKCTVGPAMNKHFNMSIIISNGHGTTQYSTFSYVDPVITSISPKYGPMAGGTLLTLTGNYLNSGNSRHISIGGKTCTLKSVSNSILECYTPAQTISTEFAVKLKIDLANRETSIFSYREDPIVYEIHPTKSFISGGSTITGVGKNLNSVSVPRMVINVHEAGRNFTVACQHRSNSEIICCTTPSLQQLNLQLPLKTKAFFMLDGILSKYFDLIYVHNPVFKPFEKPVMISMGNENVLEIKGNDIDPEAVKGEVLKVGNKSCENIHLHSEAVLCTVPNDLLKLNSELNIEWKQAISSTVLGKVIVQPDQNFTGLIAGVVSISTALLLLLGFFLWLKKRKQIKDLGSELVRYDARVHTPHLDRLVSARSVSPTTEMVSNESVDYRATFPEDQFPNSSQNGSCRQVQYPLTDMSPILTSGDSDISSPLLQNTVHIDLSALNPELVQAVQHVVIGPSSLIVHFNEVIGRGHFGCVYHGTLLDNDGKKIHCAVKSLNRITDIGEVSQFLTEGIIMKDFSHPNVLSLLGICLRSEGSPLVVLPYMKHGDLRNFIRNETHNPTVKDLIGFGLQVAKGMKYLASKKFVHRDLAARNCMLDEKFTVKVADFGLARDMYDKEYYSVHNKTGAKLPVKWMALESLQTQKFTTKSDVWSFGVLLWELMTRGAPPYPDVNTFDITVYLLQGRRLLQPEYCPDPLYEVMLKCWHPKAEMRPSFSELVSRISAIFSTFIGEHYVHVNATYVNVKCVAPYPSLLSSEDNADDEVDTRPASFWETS
Sequence of Mitogen-activated protein kinase 3 (Homo sapiens) (P27361 whole entry, looked up): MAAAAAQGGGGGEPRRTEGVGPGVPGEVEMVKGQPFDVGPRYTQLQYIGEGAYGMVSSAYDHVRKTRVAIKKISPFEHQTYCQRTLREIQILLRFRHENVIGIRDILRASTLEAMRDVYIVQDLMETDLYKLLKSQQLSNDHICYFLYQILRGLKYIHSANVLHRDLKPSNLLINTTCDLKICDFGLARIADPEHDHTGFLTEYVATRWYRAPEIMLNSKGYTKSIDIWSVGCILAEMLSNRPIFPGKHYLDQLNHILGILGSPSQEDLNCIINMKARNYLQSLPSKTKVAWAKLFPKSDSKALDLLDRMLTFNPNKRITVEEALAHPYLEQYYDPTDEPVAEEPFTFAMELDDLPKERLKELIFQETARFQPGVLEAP
Sequence of human Phosphodiesterase 4A1 (PDE4A1), PDE4A (gene 5141) (P27815 whole entry, looked up): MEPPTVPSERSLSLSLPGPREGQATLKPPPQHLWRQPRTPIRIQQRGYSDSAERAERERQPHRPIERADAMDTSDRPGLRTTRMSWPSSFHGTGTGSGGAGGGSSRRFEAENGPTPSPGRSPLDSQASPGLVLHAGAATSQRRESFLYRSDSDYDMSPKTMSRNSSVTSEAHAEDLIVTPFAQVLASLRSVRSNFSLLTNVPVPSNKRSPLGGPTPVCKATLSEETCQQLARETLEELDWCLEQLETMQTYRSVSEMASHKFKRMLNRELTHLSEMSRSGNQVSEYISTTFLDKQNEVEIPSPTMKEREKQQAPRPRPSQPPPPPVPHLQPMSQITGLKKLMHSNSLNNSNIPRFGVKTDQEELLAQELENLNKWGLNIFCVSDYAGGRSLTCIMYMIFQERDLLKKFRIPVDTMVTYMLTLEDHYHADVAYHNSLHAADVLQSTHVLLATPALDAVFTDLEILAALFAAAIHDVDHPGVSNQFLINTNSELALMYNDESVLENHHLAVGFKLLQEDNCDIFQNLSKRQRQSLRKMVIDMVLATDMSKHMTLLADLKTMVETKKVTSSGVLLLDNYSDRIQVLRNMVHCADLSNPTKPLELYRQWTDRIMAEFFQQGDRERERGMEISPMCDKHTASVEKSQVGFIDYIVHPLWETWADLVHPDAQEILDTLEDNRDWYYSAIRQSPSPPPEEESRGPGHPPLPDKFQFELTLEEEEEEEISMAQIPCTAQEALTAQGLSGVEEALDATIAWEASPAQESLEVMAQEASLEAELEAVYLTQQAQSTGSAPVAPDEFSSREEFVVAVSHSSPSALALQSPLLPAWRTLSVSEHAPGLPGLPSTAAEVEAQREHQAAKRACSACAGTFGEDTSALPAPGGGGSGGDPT
Sequence of Protein deacetylase HDAC6 (Homo sapiens) (Q9UBN7 whole entry, looked up): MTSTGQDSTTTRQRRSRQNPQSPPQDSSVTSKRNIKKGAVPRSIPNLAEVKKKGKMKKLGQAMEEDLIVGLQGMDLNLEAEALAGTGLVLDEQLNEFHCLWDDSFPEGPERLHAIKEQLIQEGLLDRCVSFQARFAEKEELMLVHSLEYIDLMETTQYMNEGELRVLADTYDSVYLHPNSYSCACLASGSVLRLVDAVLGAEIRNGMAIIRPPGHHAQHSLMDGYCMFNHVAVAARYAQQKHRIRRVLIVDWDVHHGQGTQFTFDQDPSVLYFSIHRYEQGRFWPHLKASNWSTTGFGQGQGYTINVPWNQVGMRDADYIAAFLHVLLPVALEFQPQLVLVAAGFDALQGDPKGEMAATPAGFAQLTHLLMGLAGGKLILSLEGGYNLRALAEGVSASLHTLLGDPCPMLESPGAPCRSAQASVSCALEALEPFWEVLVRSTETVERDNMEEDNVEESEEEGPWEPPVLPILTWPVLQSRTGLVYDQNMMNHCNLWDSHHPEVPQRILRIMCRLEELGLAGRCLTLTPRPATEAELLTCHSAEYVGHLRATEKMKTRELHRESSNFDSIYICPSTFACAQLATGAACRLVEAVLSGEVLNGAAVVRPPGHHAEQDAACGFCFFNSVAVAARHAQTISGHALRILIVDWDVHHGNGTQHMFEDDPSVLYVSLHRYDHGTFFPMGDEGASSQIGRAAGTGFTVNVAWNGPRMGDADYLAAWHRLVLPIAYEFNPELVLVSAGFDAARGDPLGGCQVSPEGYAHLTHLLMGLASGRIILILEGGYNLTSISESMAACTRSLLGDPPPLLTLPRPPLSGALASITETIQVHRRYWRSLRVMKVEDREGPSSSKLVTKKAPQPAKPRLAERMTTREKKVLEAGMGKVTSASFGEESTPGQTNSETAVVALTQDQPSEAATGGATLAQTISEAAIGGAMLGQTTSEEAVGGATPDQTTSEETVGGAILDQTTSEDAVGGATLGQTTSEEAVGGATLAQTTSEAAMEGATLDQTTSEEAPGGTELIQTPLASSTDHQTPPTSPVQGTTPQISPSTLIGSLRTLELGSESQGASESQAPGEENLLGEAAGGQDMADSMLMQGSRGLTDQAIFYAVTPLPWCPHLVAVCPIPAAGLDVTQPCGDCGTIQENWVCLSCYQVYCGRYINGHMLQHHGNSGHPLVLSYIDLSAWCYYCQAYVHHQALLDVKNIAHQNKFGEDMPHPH
Sequence of human Matrix Metalloproteinase-7 (MMP7), MMP7 (gene 4316) (P09237 whole entry, looked up): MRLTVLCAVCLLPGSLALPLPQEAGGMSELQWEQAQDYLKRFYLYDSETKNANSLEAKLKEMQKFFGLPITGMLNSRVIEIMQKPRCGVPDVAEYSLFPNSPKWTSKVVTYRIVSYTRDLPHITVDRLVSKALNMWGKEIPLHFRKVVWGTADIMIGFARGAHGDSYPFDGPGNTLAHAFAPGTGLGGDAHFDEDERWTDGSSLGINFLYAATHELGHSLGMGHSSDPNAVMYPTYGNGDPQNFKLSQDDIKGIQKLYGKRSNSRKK
Sequence of Glycogen synthase kinase-3 beta (Homo sapiens) (P49841 whole entry, looked up): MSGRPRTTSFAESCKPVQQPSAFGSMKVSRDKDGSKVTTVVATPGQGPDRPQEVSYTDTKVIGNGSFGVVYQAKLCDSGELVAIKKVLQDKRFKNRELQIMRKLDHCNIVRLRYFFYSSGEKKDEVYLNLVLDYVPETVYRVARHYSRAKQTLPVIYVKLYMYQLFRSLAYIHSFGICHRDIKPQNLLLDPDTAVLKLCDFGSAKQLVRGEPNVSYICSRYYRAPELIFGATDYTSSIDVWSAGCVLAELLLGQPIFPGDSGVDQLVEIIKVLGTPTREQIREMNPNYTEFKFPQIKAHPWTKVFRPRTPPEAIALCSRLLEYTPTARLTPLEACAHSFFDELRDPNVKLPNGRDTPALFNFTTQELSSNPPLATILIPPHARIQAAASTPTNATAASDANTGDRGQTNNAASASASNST

## CCNc1nc(Cl)nc(NC(C)C)n1
[1]
  AC50: 1.22 µM (active)

## CON(C)C(=O)Nc1ccc(Cl)c(Cl)c1
[1]
  AC50: 3.85 µM (active)

## CN(C)C(=S)SSC(=S)N(C)C
[2]
  outcome: inactive

## CS/C(C)=N/OC(=O)N(C)SN(C)C(=O)O/N=C(\C)SC
[3]
  outcome: inactive

## COc1cnc(OC)n2nc(NS(=O)(=O)c3c(OCC(F)F)cccc3C(F)(F)F)nc12
[4]
  outcome: inactive

## CCOC(=O)CC(SP(=S)(OC)OC)C(=O)OCC (stereo unspecified)
[5]
  outcome: inactive
[1]
  outcome: inactive

## CCNc1nc(Cl)nc(NCC)n1
[4]
  outcome: inactive
[6]
  outcome: inactive
[1]
  AC50: 8.46 µM (active)

## N#Cc1cc(Br)c(O)c(Br)c1
[7]
  outcome: inactive

## O=C(O)c1nc(Cl)ccc1Cl
[8]
  outcome: inactive

## CCCN(CCC)c1c([N+](=O)[O-])cc(S(N)(=O)=O)cc1[N+](=O)[O-]
[9]
  outcome: inactive
[10]
  outcome: inactive
[2]
  outcome: inactive
[11]
  outcome: inactive
[12]
  outcome: inactive
[13]
  outcome: inactive
[1]
  outcome: inactive

## COC(=O)C=C(C)OP(=O)(OC)OC
[8]
  outcome: inactive

## CCOP(=S)(OCC)SCn1c(=O)oc2cc(Cl)ccc21
[7]
  outcome: inactive
[1]
  AC50: 9.57 µM (active)

## COc1nc(C)nc(NC(=O)NS(=O)(=O)c2ccccc2Cl)n1
[9]
  outcome: inactive
[14]
  outcome: inactive

## COc1nc(NC(C)C)nc(NC(C)C)n1
[1]
  AC50: 13.4 µM (active)

## COc1nc(C)nc(NC(=O)NS(=O)(=O)c2ccccc2CCC(F)(F)F)n1
[2]
  outcome: inactive
[7]
  outcome: inactive

## CNC(=S)S
[9]
  outcome: inactive
[15]
  outcome: inactive
[4]
  outcome: inactive
[16]
  outcome: inactive
[2]
  outcome: inactive
[7]
  outcome: inactive
[8]
  outcome: inactive
[11]
  outcome: inactive
[14]
  outcome: inactive

## COC(=O)c1ccccc1C(=O)OC
[17]
  outcome: inactive

## CCCCNC(=O)OCC#CI
[3]
  AC50: 25 µM (active)
  outcome: inactive
[17]
  outcome: inactive

## CC(C)(C)c1ccc(CSc2cnn(C(C)(C)C)c(=O)c2Cl)cc1
[15]
  outcome: inactive

## CCCCNC(=O)n1c(NC(=O)OC)nc2ccccc21
[5]
  outcome: inactive

## C=CCC1=C(C)C(OC(=O)C2C(C=C(C)C)C2(C)C)CC1=O (stereo unspecified)
[18]
  AC50: 8.92 µM (active)
[5]
  AC50: 0.793 µM (active)

## Cc1ccc(-c2c(Cl)nc(C#N)n2S(=O)(=O)N(C)C)cc1
[9]
  AC50: 18.2 µM (active)

## N#Cc1nn(-c2c(Cl)cc(C(F)(F)F)cc2Cl)c(N)c1S(=O)C(F)(F)F (stereo unspecified)
[8]
  outcome: inactive
[14]
  outcome: inactive

## COc1ccc(C(c2ccc(OC)cc2)C(Cl)(Cl)Cl)cc1
[4]
  outcome: inactive
[7]
  outcome: inactive
[5]
  outcome: inactive

## C=CCC1=C(C)[C@@H](OC(=O)[C@@H]2[C@@H](C=C(C)C)C2(C)C)CC1=O
[19]
  outcome: inactive
[4]
  outcome: inactive

## CO/C=C(/C(=O)OC)c1ccccc1Oc1cc(Oc2ccccc2C#N)ncn1
[15]
  outcome: inactive
[20]
  outcome: inactive
[6]
  outcome: inactive
[8]
  outcome: inactive
[1]
  AC50: 14 µM (active)
  outcome: inactive

## CC1COC(Cn2cncn2)(c2ccc(Oc3ccc(Cl)cc3)cc2Cl)O1 (stereo unspecified)
[5]
  outcome: inactive

## CCCC1COC(Cn2cncn2)(c2ccc(Cl)cc2Cl)O1 (stereo unspecified)
[18]
  AC50: 6.45 µM (active)

## CC(C)C1(C)N=C(c2nc3ccccc3cc2C(=O)O)NC1=O (stereo unspecified)
[18]
  outcome: inactive
